Results as given in PubChem BioAssay AID488969 (Vanderbilt High Throughput Screening Facility, 2010).
The full ranking holds about 110,000 compounds; the median of “z-score” is about -0.1, and the highest 2% start at about 2. Many of the other results were omitted from the sample, so the highest values are more common in it than they were. Calls of active or inactive are those of the source.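 How the source made its calls: active means z-score in the third read window above 3 or below -3; inactive means the rest.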

The compounds below were run against Metabotropic glutamate receptor 8 (Rattus norvegicus) (UniProt P70579) (assay: mGluR8 Gi/Go-coupled signaling modulation – cell-based, rat, thallium flux, HTS, primary screen (AID 488969)). Conditions: HEK293 rat mGluR8, GIRK (G protein-gated inwardly rectifying potassium channel) thallium flux, FluoZin2; at 10 µM; stronger effect = higher value; submaximal glutamate (EC20) added with thallium.
Sequence of Metabotropic glutamate receptor 8 (Rattus norvegicus) (P70579 whole entry, looked up): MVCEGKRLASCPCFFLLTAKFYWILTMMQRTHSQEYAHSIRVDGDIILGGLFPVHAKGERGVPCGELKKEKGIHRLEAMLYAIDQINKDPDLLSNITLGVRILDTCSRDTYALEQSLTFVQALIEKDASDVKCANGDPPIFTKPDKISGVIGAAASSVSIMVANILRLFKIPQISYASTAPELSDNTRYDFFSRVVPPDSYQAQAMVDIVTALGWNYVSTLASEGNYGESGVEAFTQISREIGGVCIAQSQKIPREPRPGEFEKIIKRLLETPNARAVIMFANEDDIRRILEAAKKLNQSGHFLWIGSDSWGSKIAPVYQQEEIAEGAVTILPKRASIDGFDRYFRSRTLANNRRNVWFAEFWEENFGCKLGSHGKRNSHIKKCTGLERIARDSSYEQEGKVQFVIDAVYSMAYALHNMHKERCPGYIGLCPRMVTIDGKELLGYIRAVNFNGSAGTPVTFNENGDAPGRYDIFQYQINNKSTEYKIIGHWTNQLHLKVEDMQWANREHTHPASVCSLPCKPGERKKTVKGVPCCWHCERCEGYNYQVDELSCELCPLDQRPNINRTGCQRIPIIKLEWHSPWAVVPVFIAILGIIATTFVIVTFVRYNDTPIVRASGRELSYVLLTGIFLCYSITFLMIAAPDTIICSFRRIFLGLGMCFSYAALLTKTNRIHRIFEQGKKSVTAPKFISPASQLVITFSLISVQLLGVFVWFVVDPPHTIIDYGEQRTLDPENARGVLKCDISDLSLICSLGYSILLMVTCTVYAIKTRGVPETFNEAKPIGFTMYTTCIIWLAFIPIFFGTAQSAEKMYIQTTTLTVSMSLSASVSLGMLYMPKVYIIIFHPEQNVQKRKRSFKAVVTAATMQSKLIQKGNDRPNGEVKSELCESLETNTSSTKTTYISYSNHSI

Compound | z-score
Cc1occc1C(=O)N/N=C/c1cccs1 | 0.00925
O=C(NCCCN1CCCCC1)c1ccc2c(c1)NC(=O)C(N1CCCCC1)S2 (stereo not given) | 0.905
CCn1c(SCC(=O)OC)nc2sc3c(c2c1=O)CCC3 | -0.399
COc1ccc(N(CC(=O)NCc2ccc3c(c2)OCO3)S(=O)(=O)c2c(C)nn(C)c2C)cc1 | -0.575
CCC(=O)NCCn1c(C)cc2ccccc21 | 0.729
O=C(Nc1ccc(F)cc1)N1CCN(c2ccc3nnc(-c4ccc(F)cc4)n3n2)CC1 | -1.17
O=c1c2cc(N3CCOCC3)ccc2[nH]c(=S)n1CCCN1CCCC1 | -0.171
Cc1ccc(C2c3c(oc4ccc(Cl)cc4c3=O)C(=O)N2CCCN2CCOCC2)o1 (stereo not given) | 3.95 (active)
CC(=O)c1cn(CC(=O)NCc2cccnc2)c2ccccc12 | 0.276
C/C(=N\NC(=O)c1ccc(Cl)c(Cl)c1)c1cccc(NC(=O)C(C)C)c1 | 0.0284
CC1(C)CC(CC(=O)Nc2ccccc2[N+](=O)[O-])C(=O)O1 (stereo not given) | -0.0252
O=C1CC(c2cccc(Br)c2)c2cc3c(cc2N1)CCC3 (stereo not given) | -0.00205
COc1cccc(NC(=O)CCCn2c(=S)[nH]c3ccccc3c2=O)c1 | 3.39 (active)
Cc1cc(NC(=O)C(=O)NCCN2CCN(C(=O)c3cccs3)CC2)ccc1Br | -0.64
Fc1ccc(CNC(=S)Nc2cccc(Cl)c2)cc1 | 5.18 (active)
Cc1cccc2sc(N(CCN(C)C)C(=O)/C=C/c3cccs3)nc12 | -0.145
O=[N+]([O-])c1ccc(NC(=S)NCCc2ccc(Cl)cc2)cc1 | 0.129
S=c1[nH]nc(-c2ccco2)n1/N=C/c1cccs1 | -0.0217
COc1cccc(NC(=O)C(Sc2nnc3ccccn23)c2ccccc2)c1 (stereo not given) | -0.184
c1ccc(-n2cccc2CNC2CCCCC2)cc1 | 2.02
CC(C)C(=O)Nc1ccc(C(=O)N2CCCCCC2)cc1 | 2.15
CC(NC(=O)COC(=O)c1cc(NS(=O)(=O)c2ccc(Cl)c([N+](=O)[O-])c2)ccc1O)C1CC2CCC1C2 (stereo not given) | -0.436
S=c1[nH]nc(-c2ccco2)n1/N=C/C=C/c1ccco1 | -0.366

Compound | z-score
CCC(=O)Nc1ccc(C(=O)CSc2nnc(CNc3ccc(Cl)cc3)o2)cc1OC | -0.38
CC1CCN(c2cc(N3CCOCC3)c([N+](=O)[O-])cc2F)CC1 | 2.53
CC(C)c1cc(-c2n[nH]c(=S)n2Cc2ccccc2)cs1 | 1.35
CCn1c(N2CCN(C(=S)NCC(C)C)CC2)nc2ccccc21 | -0.148
O=C(CN1C(=O)NC2(CCCC2)C1=O)Nc1ccc(F)cc1 | 0.19
COc1cc(CNCC(O)c2ccccc2)ccc1OCc1ccc(Cl)nc1 (stereo not given) | 1.26
O=C(Nc1cccnc1)C(Cc1ccccc1)n1cccc1 (stereo not given) | 0.0231
O=C(COC(=O)c1sc2ccccc2c1Cl)NC1CCCCC1 | -0.479
COc1ccccc1NC(=O)c1cccc(NC(=O)c2ccco2)c1 | -0.669
Fc1ccc2nc(Nc3nc4c(F)cccc4s3)sc2c1 | 4.98 (active)
O=[N+]([O-])c1ccc(/C=N/NC(=S)Nc2ccccc2)o1 | 2.92
O=C(/C=C/c1ccccc1)NC(NC(=S)Nc1cc(Cl)ccc1Cl)C(Cl)(Cl)Cl (stereo not given) | 5.83 (active)
Cc1ccc(NC(=S)Nc2ccc(Cl)c(Cl)c2)c(OC(F)F)c1 | 5.16 (active)
C=CCn1c(-c2csc(-c3ccccc3)n2)n[nH]c1=S | 0.103
O=C(O)CSc1nnnn1-c1ccc2c(c1)OCCO2 | -0.0806
O=C1NCCCc2c1oc1ccc(O)cc21 | -0.602
O=C(CC1NC2CCCCC2NC1=O)Nc1cccc(C(F)(F)F)c1 (stereo not given) | 0.497
COc1ccc2cc3cc(C(=O)Nc4cc(OC)c(OC)c(OC)c4)oc3nc2c1 | -0.255
O=C(CN1C(=O)c2ccccc2C1=O)N1CCN(c2nnc(-c3ccccc3)c3ccccc23)CC1 | 0.179
CCOc1cccc(C(=O)Nc2ccc3oc(Cc4ccc(Cl)cc4)nc3c2)c1 | -0.351
CCn1c2ccccc2c2cc(/C=N/n3cnnc3)ccc21 | -1.04
O=C(NCCCN1CCCCCC1)c1ccc2c(c1)NC(=O)C(N1CCOCC1)S2 (stereo not given) | 0.756
Cc1sc2nc(C3CC3)nc(SCC(=O)NCc3ccco3)c2c1C | 0.399

Compound | z-score
CCOC(=O)c1nnc(-c2ccccc2)nc1Oc1ccccc1Cl | -0.346
O=c1cc(-c2cccs2)oc2ccc(Cl)cc12 | -0.565
Cc1ccc(C)c(NC(=S)NNC(=O)c2ccc(Br)o2)c1 | 0.537
O=C(NC(=S)N1CCN(Cc2ccccc2)CC1)c1ccccc1 | 6.31 (active)
COc1cc(/C=N/NC(=O)c2cc3ccccc3cc2O)ccc1OCCN1CCCCC1 | -0.0725
Nn1c(SCC(=O)Nc2ccc3c(c2)OCCO3)nnc1-c1ccccn1 | -0.0196
COc1ccc2nc(C(F)(F)C(F)(F)F)c(C#N)c(N)c2c1 | -0.334
Cc1ccccc1OCC(=O)NC1=NCCS1 | 0.0476
CCNCc1cc(Br)c(OCC(=O)Nc2ccccc2)c(OC)c1 | 1.18
O=C(Cn1cc([N+](=O)[O-])cn1)N1CCc2ccccc21 | 0.0712
CCSc1nnc(NC(=O)C2Cc3ccccc3CN2S(=O)(=O)CC)s1 (stereo not given) | 0.295
O=C(Nc1nccs1)C1CCCN1S(=O)(=O)c1ccc(Cl)cc1 (stereo not given) | 0.437
O=C1CSC(=Nc2ccccc2)N1 | -0.108
COC(=O)c1cccc(NC(=O)CCc2ccccc2)c1 | -0.143
COc1cc(OC)cc(C(=O)NC(=S)NNC(=O)Cc2cccs2)c1 | 2.21
CCC(C)(C)NC(=O)CN(Cc1cccs1)C(=O)CNS(=O)(=O)c1ccc(C)cc1 | 0.191
O=C(CCC(=O)Nc1ccccc1Cl)N/N=C/c1ccccc1 | -0.0425
COC(=O)[C@H](C)NC(=O)Nc1cccc(C)c1 | -0.0554
COc1ccccc1NC(=S)NCc1ccc2c(c1)OCO2 | -0.0224
O=C(CSc1nc2nc3c(cc2c(=O)n1-c1ccccc1)CCCC3)Nc1ccccc1 | -0.468
COc1cc(/C=N/OCC(=O)NC2CCCCC2)ccc1OCc1ccccc1 | -0.752
CC1(C)CC(=O)c2cnc(N3CCc4ccccc4C3)nc2C1 | 0.63
Fc1ccccc1NC(=S)NNc1ncc(C(F)(F)F)cc1Cl | 1.37

Compound | z-score
CCCCCC[n+]1c(-c2ccc(Cl)cc2Cl)csc1Nc1ccccc1 | -0.156
COc1ccc(/C=N/c2oc(-c3ccccc3)cc2C#N)cc1 | -0.0521
O=C(NNS(=O)(=O)c1ccccc1)C1CCN(S(=O)(=O)c2ccc(Cl)cc2)CC1 | -0.131
CCOC(=O)c1ccc(NC(=O)c2ccccc2)cc1 | -0.0754
COc1ccc(OCC(=O)N2CCN(c3nnc(-c4ccccc4)c4ccccc34)CC2)cc1 | 0.267
O=C(NCCO)c1nc2ccccc2s1 | 1.28
O=C1OCCC1Sc1nnc(-c2ccccc2)o1 (stereo not given) | -0.134
COc1ccc(-c2nc3c(c4nnc(SC(C)C(=O)Nc5ccccc5)n24)COC(C)(C)C3)cc1 (stereo not given) | -0.351
N#Cc1nc(COc2ccccc2)oc1N1CCN(c2cccc(Cl)c2)CC1 | 3.31 (active)
O=C(COc1ccc(OCc2ccccc2)cc1)NC1CCOC1=O (stereo not given) | -0.0067
Cc1cc(-c2n[nH]c(=S)n2/N=C/c2sccc2C)n[nH]1 | -0.362
CCC/C(=N\NC(=O)c1ccccc1C)c1ccccc1 | -0.166
COc1ccc(CNC(=O)COC(=O)c2cc(-c3ccc(Cl)s3)nc3ccccc23)cc1 | -0.432
CCc1ccc(NC(=O)c2cnc3n(c2=O)CCS3)cc1 | 2.53
CCN(CC)C(=O)c1cc2cc(Br)ccc2oc1=O | 0.312
Cc1cccc(NC(=S)NCC23C=CC(O2)C2C(=O)N(c4ccc(Cl)cc4)C(=O)C23)c1 (stereo not given) | -0.343
CC(=Nc1ccccc1)C1=C(O)CCCC1=O | -0.104
CC(C(=O)Nc1ccc(F)c(F)c1F)N(C)CC(=O)Nc1ccccc1Br (stereo not given) | -0.465
CCC(=O)Nc1cccc(NC(=S)NC(=O)Cc2ccccc2)c1 | -0.281
CCc1cc2cc(C(=O)Nc3ccc(F)cc3)sc2s1 | -0.0494
COc1cc(NC(=O)c2ccccc2)c(OC)cc1NC(=O)CN1CCCCC1 | -0.781
c1ccc2cc(CN3CCOCC3)ccc2c1 | 0.71
Fc1ccccc1CNCCC(Cc1ccccc1)c1ccc2c(c1)OCO2 (stereo not given) | 0.733

Compound | z-score
CCOc1ccc(C(=O)C(c2ccccc2)N2CCOCC2)cc1 (stereo not given) | -0.418
Cc1ccc2nsnc2c1S(=O)(=O)Nc1cccc2nsnc12 | 14.7 (active)
CCOC(=O)N1CCN(C(=O)CCCn2c(=S)[nH]c3ccccc3c2=O)CC1 | -0.357
CCOC(=O)C=Nc1c(N)n(C)c(=O)n(C)c1=O | 2.44
O=C(NC(=S)Nc1ccccc1N1CCOCC1)c1ccc([N+](=O)[O-])cc1 | 0.377
O=C(NC(=S)Nc1ccc2c(c1)OCO2)c1ccccc1 | 3.25 (active)
COC(=O)c1ccc(Oc2nc3c(c(=O)n(C)c(=O)n3C)n2CCC(C)C)cc1 | 1.63
O=C(Cc1csc(Nc2nc(=S)[nH]c3ccccc23)n1)NCc1cccc(Cl)c1 | 6.85 (active)
Cc1ccc2c(Cl)cc(Cl)c(OCC(=O)Nc3ccc(C)c(S(=O)(=O)N(C)C)c3)c2n1 | 2.31
O=C(C1CCCCC1)N1CCCC(c2nc3c(nnn3Cc3ccccc3)c(=O)[nH]2)C1 (stereo not given) | 2.1
Cc1cccc(N=Cc2cc3c(cc2[N+](=O)[O-])OCO3)c1 | -0.0653
Cc1ccccc1-c1nc(CN2CCC(C(=O)NCCCN3CC(C)CC(C)C3)CC2)c(C)o1 (stereo not given) | 2.43
CCCCc1ccc(NC(=S)Nc2ccc(Cl)c(S(=O)(=O)N(C)C)c2)cc1 | 5.93 (active)
CCOC(=O)c1c(NC(=S)Nc2ccc(OC)cc2)sc2c1CCC2 | 0.905
CCCN(CCC)C1=N/C(=C\c2ccco2)C(=O)N1c1ccccc1 | -0.536
CNC(=O)c1ccc(Oc2ccc(C(=O)NC)cc2)cc1 | -0.0105
COc1ccc(CS(=O)(=O)/C(Cl)=C(/Cl)C(=O)Nc2ccc(OC)nc2)cc1 | -0.34
Cc1ccc(C(=O)Oc2coc(CSc3nnc(NC(=O)C4CC4)s3)cc2=O)cc1C | 0.84
CCOC(=O)C1C(=O)Nc2nc3ccccc3n2C1C(C)C (stereo not given) | -0.438
O=C(OCc1ccc([N+](=O)[O-])cc1)C1CCN(S(=O)(=O)c2ccccc2)CC1 | -0.136
N/C(Cc1cccs1)=N\OC(=O)COc1ccccc1Cl | -2.93
CCNC(=O)NC(=O)COC(=O)CCCSc1nc2ccccc2[nH]1 | 3.23 (active)
Cc1ccc(C2CC2c2n[nH]c(=S)n2-c2ccc(Cl)cc2)cc1 (stereo not given) | 2.95
